# Data published in PubChem BioAssay AID1159580 (chemical genetic matrix, 2015).
# In all, about 5,500 compounds went through this assay and about 2,000 (36%) were called active. Not shown: some 18% with an inconclusive outcome. The list shows a part of the results. A number with no mark means an inactive call. Rule as the data show it: active = normalized growth mostly below about 0.91 (no sharp cut-off); inconclusive = no clear call, values can overlap the other calls; inactive = mostly above about 0.92.
# Test: chemical genetic growth profiling, strain panel (AID 1159580);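 also: tested at 20 µM; growth read once vehicle control cultures reached saturation at 30 °C; 1 = growth at the plate median or of vehicle wells; lower values mean less growth of the strain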
# Details: S. cerevisiae deletion strains, growth OD
# [1] = locus YAR019C, strain CDC15, hits give low values
# [2] = locus YBL105C, strain PKC1, hits give low values
# [3] = locus YBR135W, strain CKS1, hits give low values
# [4] = locus YBR136W, strain MEC1, hits give low values
# [5] = locus YBR160W, strain CDC28, hits give low values
# [6] = locus YDL017W, strain CDC7, hits give low values
# [7] = locus YDL028C, strain MPS1, hits give low values
# [8] = locus YDL101C, strain DUN1, hits give low values
# [9] = locus YDL108W, strain KIN28, hits give low values
# [10] = locus YDL132W, strain cdc53, hits give low values
# [11] = locus YDL214C, strain PRR2, hits give low values
# [12] = locus YDR052C, strain DBF4, hits give low values
# [13] = locus YDR054C, strain cdc34, hits give low values
# [14] = locus YDR226W, strain ADK1, hits give low values
# [15] = locus YDR477W, strain SNF1, hits give low values
# [16] = locus YER123W, strain YCK3, hits give low values
# [17] = locus YER133W, strain GLC7, hits give low values
# [18] = locus YFL009W, strain cdc4, hits give low values
# [19] = locus YFL029C, strain CAK1, hits give low values
# [20] = locus YFR003C, strain YPI1, hits give low values
# [21] = locus YFR019W, strain FAB1, hits give low values
# [22] = locus YFR028C, strain CDC14, hits give low values
# [23] = locus YGR040W, strain KSS1, hits give low values
# [24] = locus YGR052W, strain FMP48, hits give low values
# [25] = locus YGR092W, strain DBF2, hits give low values
# [26] = locus YHR030C, strain SLT2, hits give low values
# [27] = locus YHR079C, strain IRE1, hits give low values
# [28] = locus YHR082C, strain KSP1, hits give low values
# [29] = locus YHR205W, strain SCH9, hits give low values
# [30] = locus YIL147C, strain SLN1, hits give low values
# [31] = locus YJL095W, strain BCK1, hits give low values
# [32] = locus YJL128C, strain PBS2, hits give low values
# [33] = locus YJL157C, strain FAR1, hits give low values
# [34] = locus YJR016C, strain ILV3, hits give low values
# [35] = locus YJR066W, strain TOR1 (second series), hits give low values
# [36] = locus YJR066W, strain TOR1, hits give low values
# [37] = locus YKL048C, strain ELM1, hits give low values
# [38] = locus YKL067W, strain YNK1, hits give low values
# [39] = locus YKL101W, strain HSL1, hits give low values
# [40] = locus YKL193C, strain SDS22, hits give low values
# [41] = locus YKL203C, strain TOR2, hits give low values
# [42] = locus YLR113W, strain HOG1, hits give low values
# [43] = locus YLR133W, strain CKI1, hits give low values
# [44] = locus YLR403W, strain SFP1, hits give low values
# [45] = locus YML070W, strain DAK1, hits give low values
# [46] = locus YMR001C, strain CDC5, hits give low values
# [47] = locus YMR205C, strain PFK2 (second series), hits give low values
# [48] = locus YMR277W, strain FCP1, hits give low values
# [49] = locus YNL006W, strain LST8, hits give low values
# [50] = locus YNL020C, strain ARK1, hits give low values
# [51] = locus YNL161W, strain CBK1, hits give low values
# [52] = locus YNL183C, strain NPR1, hits give low values
# [53] = locus YNL207W, strain RIO2, hits give low values
# [54] = locus YNL222W, strain SSU72, hits give low values
# [55] = locus YNL307C, strain MCK1 (second series), hits give low values
# [56] = locus YOL078W, strain AVO1, hits give low values
# [57] = locus YOL136C, strain PFK27, hits give low values
# [58] = locus YOR061W, strain CKA2, hits give low values
# [59] = locus YOR119C, strain RIO1, hits give low values
# [60] = locus YOR231W, strain MKK1, hits give low values
# [61] = locus YOR329C, strain SCD5, hits give low values
# [62] = locus YPL031C, strain PHO85, hits give low values
# [63] = locus YPL153C, strain RAD53, hits give low values
# [64] = locus YPL204W, strain HRR25, hits give low values
# [65] = locus YPL209C, strain IPL1, hits give low values
# [66] = locus YPL256C, strain CLN2, hits give low values
# [67] = locus YPR025C, strain CCL1, hits give low values
# [68] = locus YPR106W, strain ISR1, hits give low values
# [69] = locus YPR111W, strain DBF20, hits give low values
# [70] = strain NNK1, hits give low values
# [71] = strain TSCII, hits give low values
structure (smiles),measurement,setting,value
O=[N+]([O-])c1cccc(C2CC(c3ccccc3)=Nc3ccccc3S2)c1 (centres undefined),normalized growth,[1],0.947
same,normalized growth,[2],0.953
same,normalized growth,[3],0.959
same,normalized growth,[4],0.974
same,normalized growth,[5],0.966
same,normalized growth,[6],0.97
same,normalized growth,[7],0.965
same,normalized growth,[8],0.95
same,normalized growth,[9],0.975
same,normalized growth,[10],0.952
same,normalized growth,[11],0.962
same,normalized growth,[12],0.973
same,normalized growth,[13],0.946
same,normalized growth,[14],0.953
same,normalized growth,[15],0.962
same,normalized growth,[16],1
same,normalized growth,[17],0.96
same,normalized growth,[18],0.959
same,normalized growth,[19],0.939
same,normalized growth,[20],0.973
same,normalized growth,[21],0.996
same,normalized growth,[22],0.948
same,normalized growth,[23],0.955
same,normalized growth,[24],1.06
same,normalized growth,[25],0.969
same,normalized growth,[26],0.976
same,normalized growth,[27],0.975
same,normalized growth,[28],0.997
same,normalized growth,[29],0.934
same,normalized growth,[30],0.969
same,normalized growth,[31],0.982
same,normalized growth,[32],0.93
same,normalized growth,[33],0.969
same,normalized growth,[34],0.954
same,normalized growth,[35],0.934
same,normalized growth,[36],0.974
same,normalized growth,[37],0.971
same,normalized growth,[38],0.968
same,normalized growth,[39],0.965
same,normalized growth,[40],0.954
same,normalized growth,[41],1.01
same,normalized growth,[42],0.927
same,normalized growth,[43],0.977
same,normalized growth,[44],0.95
same,normalized growth,[45],0.975
same,normalized growth,[46],0.946
same,normalized growth,[47],0.967
same,normalized growth,[48],0.952
same,normalized growth,[49],0.97
same,normalized growth,[50],0.963
same,normalized growth,[51],0.957
same,normalized growth,[52],0.985
same,normalized growth,[53],0.964
same,normalized growth,[54],0.958
same,normalized growth,[55],0.98
same,normalized growth,[56],0.952
same,normalized growth,[57],0.996
same,normalized growth,[58],0.949
same,normalized growth,[59],0.975
same,normalized growth,[60],0.983
same,normalized growth,[61],0.95
same,normalized growth,[62],0.961
same,normalized growth,[63],0.964
same,normalized growth,[64],0.979
same,normalized growth,[65],0.957
same,normalized growth,[66],0.939
same,normalized growth,[67],0.954
same,normalized growth,[68],0.967
same,normalized growth,[69],0.968
same,normalized growth,[70],0.963
same,normalized growth,[71],0.946
CC(C)(C)c1cc(C(=O)NNc2cccc(Cl)c2)n(Cc2ccccc2)n1,normalized growth,[1],0.98
same,normalized growth,[2],0.978
same,normalized growth,[3],0.983
same,normalized growth,[4],0.973
same,normalized growth,[5],0.975
same,normalized growth,[6],0.987
same,normalized growth,[7],0.975
same,normalized growth,[8],0.955
same,normalized growth,[9],0.978
same,normalized growth,[10],0.969
same,normalized growth,[11],0.917
same,normalized growth,[12],0.976
same,normalized growth,[13],0.979
same,normalized growth,[14],0.985
same,normalized growth,[15],0.923
same,normalized growth,[16],0.832
same,normalized growth,[17],0.926
same,normalized growth,[18],0.992
same,normalized growth,[19],0.939
same,normalized growth,[20],0.99
same,normalized growth,[21],0.911
same,normalized growth,[22],0.974
same,normalized growth,[23],0.906
same,normalized growth,[24],0.922
same,normalized growth,[25],0.822
same,normalized growth,[26],0.862
same,normalized growth,[27],0.927
same,normalized growth,[28],0.962
same,normalized growth,[29],0.894
same,normalized growth,[30],0.981
same,normalized growth,[31],0.825
same,normalized growth,[32],0.956
same,normalized growth,[33],0.892
same,normalized growth,[34],0.985
same,normalized growth,[35],0.884
same,normalized growth,[36],0.935
same,normalized growth,[37],0.889
same,normalized growth,[38],0.935
same,normalized growth,[39],0.917
same,normalized growth,[40],0.96
same,normalized growth,[41],1.01
same,normalized growth,[42],0.787 (active)
same,normalized growth,[43],0.882
same,normalized growth,[44],0.913
same,normalized growth,[45],0.887
same,normalized growth,[46],0.975
same,normalized growth,[47],0.923
same,normalized growth,[48],0.988
same,normalized growth,[49],0.986
same,normalized growth,[50],0.887
same,normalized growth,[51],0.978
same,normalized growth,[52],0.965
same,normalized growth,[53],0.974
same,normalized growth,[54],0.982
same,normalized growth,[55],0.816
same,normalized growth,[56],0.96
same,normalized growth,[57],0.86
same,normalized growth,[58],0.847
same,normalized growth,[59],0.978
same,normalized growth,[60],0.869
same,normalized growth,[61],0.978
same,normalized growth,[62],0.94
same,normalized growth,[63],0.925
same,normalized growth,[64],0.889
same,normalized growth,[65],0.972
same,normalized growth,[66],0.863
same,normalized growth,[67],0.981
same,normalized growth,[68],0.969
same,normalized growth,[69],0.978
same,normalized growth,[70],0.961
same,normalized growth,[71],0.966
Cc1cccc(Cn2nc(C(C)(C)C)cc2C(=O)O)c1,normalized growth,"locus YAL013W, strain DEP1, hits give low values",0.96
same,normalized growth,"locus YBR229C, strain ROT2, hits give low values",0.96
same,normalized growth,"locus YCL061C, strain MRC1, hits give low values",1
same,normalized growth,[8],0.978
same,normalized growth,"locus YDR150W, strain NUM1, hits give low values",0.98
same,normalized growth,"locus YEL061C, strain CIN8, hits give low values",0.998
same,normalized growth,"locus YGR078C, strain PAC10, hits give low values",0.97
same,normalized growth,[26],1.03
same,normalized growth,"locus YHR087W, strain rtc3, hits give low values",0.949
same,normalized growth,"locus YJL187C, strain SWE1, hits give low values",0.973
same,normalized growth,"locus YJR043C, strain POL32, hits give low values",0.971
same,normalized growth,"locus YJR075W, strain HOC1, hits give low values",0.963
same,normalized growth,"locus YKL190W, strain CNB1, hits give low values",0.982
same,normalized growth,"locus YLR039C, strain RIC1, hits give low values",0.882
same,normalized growth,"locus YLR058C, strain SHM2 (second series), hits give low values",0.969
same,normalized growth,"locus YLR085C, strain ARP6, hits give low values",1.02
same,normalized growth,"locus YLR262C, strain YPT6, hits give low values",0.905
same,normalized growth,"locus YML094W, strain GIM5, hits give low values",1
same,normalized growth,"locus YMR219W, strain ESC1, hits give low values",0.946
same,normalized growth,"locus YMR263W, strain SAP30, hits give low values",0.998
same,normalized growth,"locus YNL153C, strain GIM3, hits give low values",0.985
same,normalized growth,"locus YNL298W, strain CLA4 (second series), hits give low values",0.997
same,normalized growth,"locus YNL322C, strain KRE1, hits give low values",0.946
same,normalized growth,"locus YNR030W, strain Alg12, hits give low values",1
same,normalized growth,"locus YPL055C, strain LGE1, hits give low values",0.978
same,normalized growth,"locus YPL241C, strain CIN2, hits give low values",1.01
same,normalized growth,"locus YPR135W, strain CTF4, hits give low values",0.986
